Results on ten compounds are retold here after PubChem BioAssay (NCATS).

Assay [1] has as its target Tyrosine-protein kinase Yes (Homo sapiens) (UniProt P07947). Briefly: qHTS for small molecule inhibitors of Yes1 kinase: Primary Screen (AID 686947).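 Also: plate controls were DMSO with enzyme for no effect and no-enzyme DMSO wells for full effect; nearly all actives have a fitted effect of over 60% in size.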 In outline:
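Yes1 (4 nM) preincubated 20 min with compound, then 60 min room-temperature reaction with 0.1 mM ATP and 0.3 mg/mL poly(E4Y) in pH 7.5 Tris, 10 mM MgCl2. ADP measured by ADP-Glo luminescence, normalised to enzyme/no-enzyme controls.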

A short description of assay [2]: qHTS for small molecule inhibitors of Yes1 kinase: Counter Assay (AID 686950).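 Also: no kinase present so only ADP-Glo detection of a fixed ADP amount is tested; luminescence from ADP-Glo reporting ADP in a fixed ATP and ADP mixture; 0% = DMSO wells with ATP plus ADP and -100% = ATP-only wells without ADP.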 In outline: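 Enzyme-free detection counter-screen: compounds preincubated 20 min in buffer, then 0.08 mM ATP plus 0.02 mM ADP added for 60 min at room temperature; ADP-Glo luminescence. Buffer 50 mM Tris pH 7.5, 10 mM MgCl2, 150 mM NaCl; normalized to ATP+ADP and ATP-only controls.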

The nature of assay [3]: qHTS Assay for Identifying Gametocytocidal Compounds (AID 743244). Also: potency is read from the fitted curve at half-maximal effect.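 As to max response: % is scaled to controls: 0 for no effect and ±100 for the full control effect; actives lower the fluorescent signal which means gametocytes are killed.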 To be noted: P. falciparum 3D7 stage III-V gametocytes, alamarBlue, 72 h; max response: stronger effect = lower value. The method in brief:
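Stage III-V P. falciparum 3D7 gametocytes, 20,000 per well, were exposed to compounds for 72 h at 37C, 5% CO2. AlamarBlue was then added for 24 h and viability was read as fluorescence at Ex 525/Em 598 nm.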

Assay [4] can be described thus: qHTS profiling for inhibitors of Plasmodium falciparum (3D7) proliferation (AID 743322).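 Also: infected erythrocytes exposed to compound for 72 h before lysis; 100% = DMSO vehicle wells and 0% = 0.29 µM artemisinin.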 To be noted: P. falciparum 3D7 proliferation; at 28.7 µM (top of the series). The method in brief:
(§1)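 Erythrocytes infected with P. falciparum (0.3% parasitemia, 2.5% hematocrit) incubated with compounds 72 h at 37 C, 5% CO2. Lysis with saponin/Triton buffer containing SYBR Green I, overnight at room temperature in the dark; DNA fluorescence (485/535 nm) normalised to 0.29 uM artemisinin and DMSO.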

Assay [5] in a line: qHTS profiling for inhibitors of Plasmodium falciparum (DD2) proliferation (AID 743323; call rule not given here). The following applies: lower = more inhibition; at 28.7 µM (top of the series). The method in brief: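 SYBR Green fluorescence (ex 485, em 535 nm) of lysed cultures gives parasite DNA content; wells normalized to artemisinin (0.29 uM) and DMSO controls. Infected red cells: 0.3% parasitemia, 2.5% hematocrit, 72 h, 37 C.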

Assay [6] can be described thus: qHTS profiling for inhibitors of Plasmodium falciparum (HB3) proliferation (AID 743324).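 Also: 100% = DMSO vehicle wells and 0% = artemisinin-treated control wells.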 To be noted: Plasmodium falciparum HB3 blood-stage proliferation; at 28.7 µM (top of the series). The method in brief: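 P. falciparum HB3 grown in erythrocytes (0.3% parasitemia, 2.5% hematocrit final) with compound for 72 h at 37 C, 5% CO2. Parasite DNA detected by SYBR Green after saponin/triton lysis overnight; normalized to 0.29 uM artemisinin and DMSO.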

Assay [7] is described as follows: qHTS profiling of the MIPE4 collection as inhibitors of Plasmodium falciparum (3D7) proliferation (AID 743344; call rule not given here;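 also: scaled between DMSO vehicle wells and 0.29 µM artemisinin as full inhibition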). The following applies: P. falciparum 3D7 in erythrocytes, SYBR Green DNA fluorescence, 72 h; at 28.5 µM (top of the series) unless noted. The method in brief: as §1
A short description of assay [8]: qHTS profiling of the MIPE4 collection as inhibitors of Plasmodium falciparum (DD2) proliferation (AID 743345; call rule not given here). To be noted: P. falciparum Dd2 in erythrocytes, SYBR Green DNA, 72 h; at 28.5 µM (top of the series) unless noted. In outline:
as §1

A short description of assay [9]: qHTS for compounds that reverse cellular toxicity of Amyloid beta (A-beta) peptide in yeast: LOPAC Validation Assay (AID 720559).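 Also: plate controls were DMSO for no effect and equimolar ferric chloride plus clioquinol rescue for full effect.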 The method in brief: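 Here, A-beta-toxic yeast grow with test compounds at 30 C for 48 hr before optical density at 600 nm is recorded; data are normalized against DMSO and the FeCl3-clioquinol control.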
Assay [10] is described as follows: qHTS for Activators of Parkin Expression: LOPAC Validation Assay (NLuc Reporter) (AID 720572;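 also: 0% = DMSO and 100% = positive control compound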). In outline: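 Neuronal cells with a Parkin promoter-driven FLuc/NLuc coincidence reporter were treated 24 h at 37 C in 7-point dose response (LOPAC). NLuc luminescence read after FLuc; signals normalized to DMSO and positive control (100%).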
Assay [11] is described as follows: qHTS for Activators of Parkin Expression: LOPAC Validation Assay (FLuc Reporter) (AID 720573;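 also: 0% = DMSO and 100% = positive control compounds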). In outline: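 Readout is FLuc luminescence from neuronal reporter cells (Parkin promoter, FLuc plus NLuc) after 24 h compound exposure in dose response. Values normalized to neutral DMSO and positive-control compounds.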
The target in assay [12] is T1, Hexokinase-4 (Homo sapiens) + Glucokinase regulatory protein (Homo sapiens) (UniProt P35557+Q14397). Kind of assay: qHTS assay for inhibitors of recombinant human GCK-GKRP interaction: Diaphorase-coupled assay (AID 743205). In outline: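 Signal derives from resorufin generated by diaphorase, linked to GCK turnover of glucose (5 mM) and ATP (0.4 mM). Enzyme complex was added after a 20-minute compound preincubation and monitored for 30 minutes.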

The target of assay [13] is T1, Hexokinase-4 (Homo sapiens) + Glucokinase regulatory protein (Homo sapiens). Kind of assay: qHTS assay for inhibitors of recombinant human GCK-GKRP interaction: ADP-Glo assay (AID 743206).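 Also: plate controls were DMSO plus enzyme for no effect and no enzyme for full effect.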 The method in brief:
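GST-GCK and FLAG-GKRP (15 nM each in the dispensed mix, with 2 uM S6P) react with 0.4 mM ATP and 5 mM glucose (final) in Hepes pH 7.6 for 60 min at room temperature. ADP is measured by ADP-Glo luminescence.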

Assay [14] has the same target. Briefly: qHTS assay for inhibitors of recombinant human GCK-GKRP interaction: HTRF assay (AID 743207).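 Also: 0% = DMSO with GCK present and -100% = DMSO wells lacking GCK.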 The method in brief:
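Titration screening format: recombinant GST-GCK and FLAG-GKRP at 5 nM, S6P at 2 uM, labelled anti-tag antibodies, 60 min at RT, dual-wavelength HTRF readout.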

Assay [15] in a line: qHTS assay for small molecule agonists of the antioxidant response element (ARE) signaling pathway measured by Nrf2-dependant transcriptional activity (AID 720636; active = well fitted curve in the direction sought with a large enough effect in the repeat runs; an effect the other way counts as inactive or inconclusive;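 also: HepG2 cells with an ARE-driven luciferase reporter; % of control where 0% means no effect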). The method in brief:
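Nrf2-dependent transcription is measured in ARE-luc HepG2 cells: compound is applied for 16 hr at 37 C after a 6 hr attachment period, and luciferase activity is quantified by luminescence using ONE-Glo.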

Assay [16] in a line: qHTS assay for small molecule agonists of the antioxidant response element (ARE) signaling pathway measured by Nrf2-dependant transcriptional activity - cell viability counter screen (AID 720653; active = well fitted curve in the direction sought with a large enough effect in the repeat runs; an effect the other way counts as inactive or inconclusive; also: % is scaled to controls: 0 for no effect and ±100 for the full control effect). To be noted: ARE-bla HepG2 viability, CellTiter-Glo ATP luminescence, 16 h; max response: stronger effect = lower value. In outline:
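ARE-bla HepG2 cells treated with compounds for 16 h at 37C; this counter screen measures viability as intracellular ATP by CellTiter-Glo luminescence after 30 min at room temperature.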

Assay [17] can be described thus: qHTS assay for cell viability of HEK293 cells (AID 743288). Also: nearly all actives have a fitted effect of over 50% in size. Also: potency is read from the fitted curve at half-maximal effect. As to max response: % is scaled to controls: 0 for no effect and ±100 for the full control effect. The following applies: ATP luminescence (CellTiter-Glo), 18 h; max response: stronger effect = lower value. In outline: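 Luminescent ATP quantitation served as the viability read-out. Cells (parental HEK293, 2,000/well) received compounds after at least 5 h at 37 C and were exposed for 18 h before a 30 min room-temperature reagent step.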

Assay [18] can be described thus: qHTS assay for cell viability of the p53RE-bla HCT-116 cell line (AID 743292). Also: % is scaled to controls: 0 for no effect and ±100 for the full control effect; nearly all actives have a fitted effect of over 55% in size. The method in brief:
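ATP-based luminescence, 16 h compound exposure at 37 C, p53RE-bla HCT-116 cells at 4,000/well.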

The nature of assay [19]: qHTS assay for small molecule antagonists of the retinoid-related orphan receptor gamma (ROR-gamma) signaling pathway - cell viability counter screen (AID 720652; active = well fitted curve in the direction sought with a large enough effect in the repeat runs; an effect the other way counts as inactive or inconclusive;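 also: compound exposure lasted 16 hr before ATP read; % is scaled to controls: 0 for no effect and ±100 for the full control effect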). The method in brief:
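Luminescence from CellTiter-Glo after 30 min at room temperature reported cellular ATP as the cytotoxicity measure. Cells were the CHO reporter line with doxycycline-induced ROR-gamma expression, exposed to compound for 16 hr at 37 C.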

The target in assay [20] is Arylsulfatase A (Homo sapiens) (UniProt P15289). Briefly: qHTS screen for enhancers of Arylsulfatase A (ASA1): LOPAC Validation Assay (AID 720538). To be noted: outcome: dose series up to 57.5 µM. In outline:
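Cell-based enhancement test: residual ASA activity in SV40-transformed I179S patient fibroblasts is measured by pNCS turnover (0.5mM final, 14h, room temperature) following 48h compound incubation; higher fluorescence indicates activation.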

Each structure is given as a SMILES string. Several values for one entry are separate records, joined by “and”; a condition that tells them apart may be missing. Equal values may be shown once. Records with an inconclusive call do not appear. More than one record can exist for a structure, and the calls need not agree. Activity calls are given as the source filed them. Unless noted, calls follow the shape of the dose curve; as a rule, active = well fitted curve in the direction sought with a large enough effect; inconclusive = small, poorly fitted or top-dose-only effect, or another doubt; inactive = no such curve, though single readings can be large; an effect the other way counts as inactive or inconclusive.

T1 sequence (P35557 whole entry, looked up): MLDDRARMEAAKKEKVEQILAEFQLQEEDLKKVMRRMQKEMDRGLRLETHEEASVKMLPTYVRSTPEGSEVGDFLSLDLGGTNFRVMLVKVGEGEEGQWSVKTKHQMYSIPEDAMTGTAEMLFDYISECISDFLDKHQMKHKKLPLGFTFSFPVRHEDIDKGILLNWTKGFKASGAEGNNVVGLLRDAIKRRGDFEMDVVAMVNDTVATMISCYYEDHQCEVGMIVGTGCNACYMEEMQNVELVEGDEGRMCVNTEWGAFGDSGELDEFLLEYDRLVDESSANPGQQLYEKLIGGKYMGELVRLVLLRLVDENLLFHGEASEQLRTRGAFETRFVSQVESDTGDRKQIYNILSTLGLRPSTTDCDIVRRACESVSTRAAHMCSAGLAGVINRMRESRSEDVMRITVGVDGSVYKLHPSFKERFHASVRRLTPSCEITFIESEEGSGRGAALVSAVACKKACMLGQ
T1 sequence (Q14397 whole entry, looked up): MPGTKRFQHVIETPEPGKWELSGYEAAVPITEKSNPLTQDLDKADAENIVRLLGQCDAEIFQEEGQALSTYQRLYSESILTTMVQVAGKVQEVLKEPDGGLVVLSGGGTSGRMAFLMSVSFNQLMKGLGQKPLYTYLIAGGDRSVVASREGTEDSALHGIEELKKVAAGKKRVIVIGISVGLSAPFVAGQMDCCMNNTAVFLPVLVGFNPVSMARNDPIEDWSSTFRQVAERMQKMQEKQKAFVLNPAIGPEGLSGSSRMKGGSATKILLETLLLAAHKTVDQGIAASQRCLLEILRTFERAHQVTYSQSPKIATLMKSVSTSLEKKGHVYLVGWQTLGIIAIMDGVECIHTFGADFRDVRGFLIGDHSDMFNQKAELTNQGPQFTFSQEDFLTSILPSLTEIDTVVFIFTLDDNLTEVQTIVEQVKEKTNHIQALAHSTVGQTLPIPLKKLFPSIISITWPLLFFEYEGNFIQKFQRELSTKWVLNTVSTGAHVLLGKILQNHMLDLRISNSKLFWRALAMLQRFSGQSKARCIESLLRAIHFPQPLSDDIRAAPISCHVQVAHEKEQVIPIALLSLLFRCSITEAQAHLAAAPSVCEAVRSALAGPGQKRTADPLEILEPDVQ
Tyrosine-protein kinase Yes (Homo sapiens), sequence (P07947 whole entry, looked up): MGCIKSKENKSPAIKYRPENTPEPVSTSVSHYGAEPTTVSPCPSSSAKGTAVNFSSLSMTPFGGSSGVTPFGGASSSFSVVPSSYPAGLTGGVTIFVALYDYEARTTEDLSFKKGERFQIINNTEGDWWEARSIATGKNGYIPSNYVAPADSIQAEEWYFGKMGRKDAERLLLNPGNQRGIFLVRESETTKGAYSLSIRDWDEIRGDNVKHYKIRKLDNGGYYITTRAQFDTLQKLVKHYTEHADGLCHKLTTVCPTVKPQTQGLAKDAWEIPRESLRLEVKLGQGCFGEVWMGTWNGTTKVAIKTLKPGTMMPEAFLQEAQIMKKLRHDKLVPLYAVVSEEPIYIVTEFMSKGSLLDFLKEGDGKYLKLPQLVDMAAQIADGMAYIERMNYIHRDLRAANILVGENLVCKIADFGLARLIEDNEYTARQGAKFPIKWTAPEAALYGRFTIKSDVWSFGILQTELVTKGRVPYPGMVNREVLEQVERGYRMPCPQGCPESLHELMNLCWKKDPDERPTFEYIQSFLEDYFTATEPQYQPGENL
Arylsulfatase A (Homo sapiens), sequence (P15289 whole entry, looked up): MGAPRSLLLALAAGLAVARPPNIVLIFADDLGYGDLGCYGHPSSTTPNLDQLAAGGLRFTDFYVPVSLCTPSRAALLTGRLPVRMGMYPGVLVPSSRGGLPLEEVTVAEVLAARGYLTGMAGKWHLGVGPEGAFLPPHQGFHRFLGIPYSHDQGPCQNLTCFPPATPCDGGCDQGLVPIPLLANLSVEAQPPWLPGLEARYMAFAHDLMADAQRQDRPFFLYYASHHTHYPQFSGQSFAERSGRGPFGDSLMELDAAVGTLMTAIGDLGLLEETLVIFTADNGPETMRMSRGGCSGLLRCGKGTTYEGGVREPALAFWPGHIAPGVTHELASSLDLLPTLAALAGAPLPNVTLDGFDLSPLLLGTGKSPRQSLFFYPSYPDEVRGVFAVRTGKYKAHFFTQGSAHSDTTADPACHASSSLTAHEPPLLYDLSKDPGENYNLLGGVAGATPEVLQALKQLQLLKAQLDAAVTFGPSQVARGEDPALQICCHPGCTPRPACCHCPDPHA

Turning to `COc1cc([C@@H]2c3cc4c(cc3[C@H](O)[C@H]3COC(=O)[C@H]23)OCO4)cc(OC)c1OC`, the call in assay [1] and in assay [2] was inactive.

Consider `CC(C)C[C@H](NC(=O)[C@H](CCc1ccccc1)NC(=O)CN1CCOCC1)C(=O)N[C@@H](Cc1ccccc1)C(=O)N[C@@H](CC(C)C)C(=O)[C@@]1(C)CO1`, for which the call in assay [1] and in assay [2] was inactive. Further, the Potency in assay [3] is 0.0118 µM (active). Further, in assay [4], the remaining parasite growth % (stronger effect = lower value) is -0.503%. Besides, the activity, percent of control in [5] was -1.29%. Moreover, the remaining proliferation (% of control), lower = more inhibition in assay [6] was determined as 0.46%. For the same compound, in assay [7], the parasite growth, % of DMSO control was found to be 5.1%. Besides, the parasite growth remaining, % of DMSO control (lower = more inhibition) in assay [8] turned out to be 7.08%.

With `NC(=O)c1ccc2[nH]ccc2c1`, the result in assay [9], in assay [10], in assay [11], in assay [12], in assay [13] and in [14] was inactive. Also, in assay [3], the max response is 11.4% (inactive). In [7], this compound showed a parasite growth, % of DMSO control of 98%. For the same compound, the parasite growth remaining, % of DMSO control (lower = more inhibition) in assay [8] came out at 90.8%.

For `CC(=O)[C@H]1CC[C@H]2[C@@H]3CCC4=CC(=O)CC[C@]4(C)[C@H]3CC[C@]12C`, the result in assay [9], in [10], in assay [11], in assay [15], in assay [12] and in assay [13] was inactive. For the same compound, the outcome in assay [14] was inactive. Moreover, the max response in assay [16] is -18% (inactive) and -11.7% (inactive) and -23.6% (inactive); in [3] it was -0.829% (inactive) and 23.1% (inactive); in [17], -28% (inactive). In addition, the Potency in assay [17] is 44.7 µM (active). Moreover, the Potency result in [18] is “inactive”.

In the case of `Cc1ncc([N+](=O)[O-])n1CCO`, the result in assay [15] was inactive. The Potency entry in [19] and in assay [18] was “inactive” in each case. Further, the max response in [16] was -1.04% (inactive); in [3], -1.29% (inactive); in assay [17] it was -4.68% (inactive). For the same compound, the parasite growth, % of DMSO control in assay [7] turned out to be 88.2%. In addition, in assay [8], the parasite growth remaining, % of DMSO control (lower = more inhibition) worked out at 101%.

Take `O=S(=O)(c1cccc2cnccc12)N1CCCNCC1`: the outcome in assay [1] and in assay [2] was inactive. Besides, in [3], the max response was -7.26% (inactive).

In the case of `CCN(CC)CC#CCOC(=O)C(O)(c1ccccc1)C1CCCCC1` (centres undefined), the outcome in assay [20], in assay [9], in assay [10], in assay [11], in assay [12] and in assay [13] was inactive. Besides, the outcome in assay [14] was inactive. Besides, in assay [3], the max response is -0.0303% (inactive) and 25.9% (inactive). This compound also came in with a parasite growth, % of DMSO control in [7] of 14.3%. For the same compound, the parasite growth remaining, % of DMSO control (lower = more inhibition) in [8] came to 58.4%.

Turning to `CCN(CC)CCn1c(=O)c(Cc2ccc(OC)cc2)nc2ccccc21`, the outcome in assay [1], in assay [2], in [20], in assay [9], in assay [10] and in assay [11] was inactive. Moreover, the result in assay [12], in assay [13] and in assay [14] was inactive. Further, in [3], the max response is -7.99% (inactive). Besides, the remaining parasite growth % (stronger effect = lower value) in assay [4] was 41.3%. The activity, percent of control in assay [5] turned out to be 89.9%. Moreover, the parasite growth remaining, % of DMSO control (lower = more inhibition) in [8] came to 46.8%.

Turning to `Cc1ccnc2c1NC(=O)c1cccnc1N2C1CC1`, the result in assay [15] was inactive. The Potency entry in [19] and in assay [18] was “inactive” each time. Moreover, the max response was -0.463% (inactive) in assay [16], 21.9% (inactive) in [3] and -6.97% (inactive) in assay [17].

Turning to `CC1=NN(c2ccccc2)C(=O)C1`, the compound was classed as inactive in [15]. Moreover, the Potency result in assay [19] and in assay [18] was “inactive” each time. Moreover, the max response was -3.99% (inactive) and -6.22% (inactive) in assay [16]; -1.13% (inactive) in assay [3]; -6.75% (inactive) and -3.56% (inactive) in assay [17]. In addition, the parasite growth, % of DMSO control in [7] is 89.4%. Moreover, the parasite growth remaining, % of DMSO control (lower = more inhibition) in [8] was 94.6%.
